Screening data as filed in PubChem BioAssay.
Sampled rows, rich in hits. Any-hit rate of the full collection: about 21%.
RORg inh – blocks mouse ROR gamma transcriptional activity. P51450. Drosophila S2 Gal4-RORgamma UAS-luciferase reporter, 20 h. Potency, µM (highest dose often 53.6 µM), for the others: at the highest dose activity change, negative = inhibition, actives largely listed as inhibitors. 310,000 tested, 5.4% active; further: potency means the concentration at half of the fitted maximal effect; nearly all actives have a fitted effect of over 60% in size
Target sequence (P51450 whole entry, looked up, the tested form may be a part): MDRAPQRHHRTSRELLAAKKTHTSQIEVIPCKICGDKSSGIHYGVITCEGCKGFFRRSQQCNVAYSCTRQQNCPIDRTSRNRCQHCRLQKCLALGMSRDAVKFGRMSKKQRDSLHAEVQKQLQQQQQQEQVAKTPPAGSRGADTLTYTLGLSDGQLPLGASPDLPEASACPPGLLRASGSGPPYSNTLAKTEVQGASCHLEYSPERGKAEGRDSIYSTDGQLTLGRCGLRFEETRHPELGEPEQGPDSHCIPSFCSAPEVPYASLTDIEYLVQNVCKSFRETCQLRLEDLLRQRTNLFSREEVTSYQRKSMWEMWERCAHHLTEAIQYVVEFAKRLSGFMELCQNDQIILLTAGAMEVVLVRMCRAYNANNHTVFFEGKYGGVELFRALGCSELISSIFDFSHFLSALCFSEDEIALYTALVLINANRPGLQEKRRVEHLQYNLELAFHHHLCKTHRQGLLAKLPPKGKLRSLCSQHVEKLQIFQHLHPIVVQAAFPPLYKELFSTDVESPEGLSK
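Compounds are pin-transferred onto Drosophila Schneider cells expressing a copper-inducible Gal4–ROR gamma transactivation domain fusion. After 1 hr, copper sulfate is added to 700 uM final; luciferase is read 20 hr later.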
TDP1 cell noCPT – qHTS for Inhibitors of human tyrosyl-DNA phosphodiesterase 1 (TDP1): qHTS in cells in absence of CPT. 420,000 tested, 15% active. DT40 Tdp1-/- hTDP1 cells, no CPT, ATP luminescence, 48 h. Potency, µM (top dose mostly 46.2 µM), without a hit: at the top dose activity change, negative = growth inhibition, usual class: inhibitors; further: potency means the concentration at half of the fitted maximal effect; nearly all actives have a fitted effect of over 55% in size
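Stably hTDP1-transfected Tdp1-null chicken DT40 cells were treated with library compounds minus camptothecin and grown for at least 48 hr at 37 °C, after which cellular ATP was quantified by luminescence.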
Gal4-VP16 FLuc – counter-screen for ROR gamma inhibitors: Gal4-VP16 reporter; Potency, µM (series often up to 53.6 µM), inactives show at the highest dose activity, negative = inhibition, most hits filed as inhibitors; 310,000 tested, 3.5% active; Drosophila S2 Gal4-VP16 UAS-luciferase, luminescence, 20 h;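 further: Gal4-VP16 expression switched on by copper sulfate through the metallothionein promoter; potency means the concentration at half of the fitted maximal effect; nearly all actives have a fitted effect of over 50% in size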
DT40 TDP1 CPT – growth inhibition of DT40 Tdp1-/-;hTDP1 cells with camptothecin (screen for TDP1 inhibitors). chicken DT40 Tdp1-/-;hTDP1 cells + 20 nM CPT, ATP luminescence, 48 h. Potency, µM (titrated, usually from 46.2 µM), for the others: top-dose activity change, negative = growth inhibition, hits mostly inhibitors. 420,000 tested, 12% active; further: potency means the concentration at half of the fitted maximal effect; nearly all actives have a fitted effect of over 55% in size
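Chicken DT40 Tdp1-/- cells stably complemented with human TDP1 were seeded at 400 cells/well in medium containing 20 nM camptothecin, exposed to pin-transferred compounds, and grown at 37 °C for at least 48 hr. Viability was read as ATP luminescence.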
ELG1 repair inh – blocks ELG1-dependent DNA repair in HEK293T cells. 330,000 tested, 2.3% active. AID 504467. Potency, µM (top dose mostly 46.1 µM), for the others: at the top dose activity change, negative = inhibition, actives largely listed as inhibitors. HEK293T ELG1-luciferase reporter, luminescence, 16 h; DNA damage induced by 5-fluorouridine; further: potency means the concentration at half of the fitted maximal effect; nearly all actives have a fitted effect of over 55% in size
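Reporter activity after DNA damage by 5-fluorouridine is monitored. Compound-treated cells incubate 16 hr at 37 °C, then ONE-Glo is added for 30 min before luminescence reading.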
IL1B secr inh – blocks inflammasome-driven IL-1 beta release; THP-1 LPS/ATP IL-1B secretion, AlphaLISA, 16 h; stronger effect = lower value; activity change, % at 57.5 µM; 360,000 tested, 4.7% active; AID 743279; in the data active means activity change below about -50%; inconclusive means mostly about -30% to -49%
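Secreted IL-1B measured by AlphaLISA bead assay after 16 h compound exposure of THP-1 cells; compounds (final up to 57.5 uM) added 1 h before LPS (250 ng/mL) and ATP (1.25 mM) stimulation; lower signal means less secretion.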
Active calls of the source: *; ? = inconclusive; nt = not tested or not shown; [ ] = dose if it differs, or a comment. Unless noted, the call rests on the fitted dose curve; in most records, active means well fitted curve in the direction sought with a large enough effect; inconclusive means small, poorly fitted or top-dose-only effect, or another doubt; inactive means no such curve, though single readings can be large; an effect the other way counts as inactive or inconclusive. On the % scale 0 is the no-effect control and ±100 the full control effect.

SMILES	RORg inh	TDP1 cell noCPT	Gal4-VP16 FLuc	DT40 TDP1 CPT	ELG1 repair inh	IL1B secr inh
Cc1ccc(C)c(N2CCN(C(=O)c3ccc(Cn4c(=S)[nH]c5ccc(N6CCOCC6)cc5c4=O)cc3)CC2)c1	2.82µM*	14.6µM*	-4.9%	?	20.8%	6.6
COCCN(C(=O)COC(=O)CSc1ccc(Cl)cc1)c1c(N)n(CC(C)C)c(=O)[nH]c1=O	nt	1.0%	nt	-9.2%	25.6%	8.5
Cc1ccc(NC(=O)Nc2nnc([C@H]3C[C@H](O)[C@@H](CO)O3)s2)cc1	nt	-8.9%	nt	1.4%	nt	-27.9
CCc1cccc(C)c1NC(=O)Cn1nc(C)c2nn(-c3ccc(Cl)cc3)c(C)c2c1=O	nt	20.6µM*	nt	16.4µM*	nt	nt
Cc1noc(C)c1S(=O)(=O)NC(=O)C1(C)CCN1C(=O)C1(c2ccc(Cl)cc2)CC1 (configuration not stated)	nt	-5.4%	nt	-15.0%	nt	25.8
CCc1ccccc1NC(=O)c1sc(-n2nc(C)c(Cc3ccc4c(c3)OCO4)c2C)nc1C	nt	18.4µM*	nt	?	nt	nt
CC(OC(=O)c1c[nH]c2ccccc12)C(=O)N1CCCC1 (configuration not stated)	nt	-26.1%	nt	-1.1%	23.8%	-6.0
Cc1c(C)c2c(OCC(=O)NCc3ccccn3)cc3c(c2oc1=O)CCC(C)(C)O3	27.4%	16.4µM*	-1.1%	14.6µM*	?	?
CCOC(=O)c1sc2nc(CC(=O)OC)nc(NCc3ccc(F)cc3)c2c1C	27.2%	16.4µM*	-9.3%	18.4µM*	?	-5.1
N#C/C(=C\c1ccc(N2CCOCC2)o1)c1ccccc1	?	?	20µM*	10.3µM*	?	-83.5*
O=[N+]([O-])c1cccc(-c2ccc(CN3CCN(c4ccccc4)CC3)o2)c1	-8.4%[1.91 µM]	?	-6.0%	?	7.7%	-8.5
COc1cc(C(O)c2nc(-c3ccncc3)cs2)ccc1F (configuration not stated)	nt	23.1µM*	nt	?	nt	-9.3
COc1ccccc1CNCC(=O)Nc1cc(S(=O)(=O)N2CCOCC2)ccc1Cl	nt	16.4µM*	nt	?	20.6µM*	3.7
CCOC(=O)c1cccc(NC(=O)CSc2cc(=O)n(C)c3ccccc23)c1	nt	?	nt	20.6µM*	nt	nt
CS(=O)(=O)Nc1ccc([N+](=O)[O-])cc1OC1CCCCC1	15.7%	?	-13.4%	-1.0%[92.5 µM]	nt	nt
COCCCn1cc(CN2CC(N3CCN(CCO)CC3)CS2(=O)=O)nn1 (configuration not stated)	nt	5.1%	nt	-2.0%	nt	35.7
CCOc1ccccc1C(=O)N1CCc2cc(OC)c(OC)cc2C1COc1ccc(OC)cc1 (configuration not stated)	nt	20.6µM*	nt	?	nt	nt
CCC(=O)Nc1ccc(C(=O)COC(=O)Cc2ccsc2)cc1	nt	0.1%	nt	-15.8%	17.4%	3.1
CCc1ccc2c(c1)C(=O)C[C@]1(CCC[C@H](C)C1)O2	nt	?	nt	?	-2.6%	26.9
Cc1cc(C)n2c(Nc3c(C)cccc3C)c(-c3ccccn3)nc2n1	nt	7.31µM*	nt	5.8µM*	nt	182.9
Cc1nc(Cl)sc1C(=O)Nc1cccc(Cl)c1	-10.8%[1.91 µM]	-0.8%	-14.9%	-20.2%	-15.2%	-56.2*
CC(C)NC(=O)c1ccc2sc([C@@H]3O[C@H](CO)[C@H](O)[C@H](O)[C@H]3O)nc2c1	nt	-0.7%	nt	0.5%	nt	4.1
O=C(N1CCOCC1)N1CCC(c2nc(-c3ccc(S(=O)(=O)N4CCOCC4)cc3)no2)CC1	-6.9%	?	-5.7%	?	2.0%	9.2
c1ccc(-c2nn3c(Cn4nnc5ccccc54)nnc3s2)cc1	14.7%	?	-0.1%	?	16.6%	-24.2
O=C(C1CCN(S(=O)(=O)c2cccs2)CC1)N1CCCC(C(F)(F)F)C1 (configuration not stated)	0.1%	-15.8%	-9.0%	1.2%	-0.6%	-3.8
SMILES	RORg inh	TDP1 cell noCPT	Gal4-VP16 FLuc	DT40 TDP1 CPT	ELG1 repair inh	IL1B secr inh
O=C(NN1C(=O)c2cc(Br)ccc2NC1c1cc(Br)cc(Br)c1O)c1ccncc1 (configuration not stated)	5.01µM*	0.0%	7.94µM*	6.1%	6.4%	70.4
O=C(NCCN1CCC(n2c(=O)[nH]c3ccccc32)CC1)c1ccc(Cl)cc1Cl	nt	?	nt	?	nt	0.0
CCCCCCCC(=O)NNC(=O)c1c(O)c2ccccc2[nH]c1=O	-7.1%	0.1%	-2.9%	?	-8.6%	-4.2
Cc1cccc(OCCn2c(-c3ccc(Cl)cc3)nc3ccccc3c2=O)c1C	nt	9.6%	nt	-12.4%	nt	nt
Cc1cnnn1-c1ccc([N+](=O)[O-])cc1	-19.7%	-12.2%	19.1%	-13.1%	7.1%	-19.9
Cc1cccc(NC(=O)c2ccc(N(C)C3CCCCC3)c([N+](=O)[O-])c2)n1	7.7%	16.4µM*	?	20.6µM*	?	?
N#Cc1c(N2CCCC2)nc(N)c2c(N)nc(N3CCCC3)cc12	8.91µM*	18.4µM*	-5.5%	?	?	?
Cc1ccc(-c2nc(CN3CCCC(C(=O)N4CCOCC4)C3)c(C)o2)cc1 (configuration not stated)	11.8%	-15.9%	-1.6%	-24.6%	0.6%	-14.0
C(=C\c1ccnc2ccccc12)/c1ccc(N2CCOCC2)cc1	nt	1.26µM*	nt	1.78µM*	nt	nt
CC(=O)c1c(C)[nH]c(C(=O)OCc2ccc([N+](=O)[O-])cc2)c1C	?	?	-1.6%	?	9.0%	19.9
C=CCN1C(=O)C(O)(CC(=O)c2ccc(N)cc2)c2ccccc21 (configuration not stated)	-6.8%	?	2.8%	?	10.6%	-9.4
COc1cccc(C(=O)NNC(=O)C(=O)Nc2ccc(OC)cc2OC)c1	14.1µM*	?	1.2%	?	-3.9%	6.0
Cc1nc2nc(SCC(=O)c3cccc([N+](=O)[O-])c3)[nH]c2cc1Br	?	18.4µM*	-9.5%	?	?	3.4
Cn1cc(C(=O)c2ccc(Cl)cc2Cl)cc1C(=O)N/N=C(\N)COc1ccccc1	0.708µM*	?	1.58µM*	?	-27.6%	-0.1
COc1ccc(NC(=O)Cn2c(=O)n(CCc3ccccc3)c(=O)c3sc4ccccc4c32)cc1	nt	-1.5%	nt	-13.5%	nt	nt
Cc1c(Cl)cccc1NC(=S)N(Cc1ccco1)C(C)c1ccccn1 (configuration not stated)	10µM*	?	?	?	-9.6%	7.0
CCOC(=O)c1c(C)[nH]c(C(=O)OC(C)C(=O)NCc2ccccc2)c1C (configuration not stated)	nt	-15.9%	nt	?	8.3%	-9.1
